# Laboratory results taken from PubChem BioAssay (Tox21).
# “And” between values parts separate entries of the source, which are not always exact repeats. Equal values may be shown once. Values without a mark were called inactive. A call without a number means that no potency is given here. The source made the active and inactive calls. Unless noted, calls come from the whole dose curve; as a rule, active = well fitted curve in the direction sought with a large enough effect in the repeat runs; inconclusive = weak or mixed curves; inactive = no such curve, though single readings can be large; an effect the other way counts as inactive or inconclusive.
# Tests used:
# [1] = qHTS assay to identify small molecule antagonists of the glucocorticoid receptor (GR) signaling pathway - cell viability counter screen (AID 720693); note: nearly all actives have a fitted effect of over 55% in size; note: potency is the fitted concentration of half-maximal effect
# [2] = qHTS assay for identifying genotoxic compounds that show differential cytotoxicity against isogenic chicken DT40 cell lines with known DNA damage response pathways - Rev3 mutant cell line (AID 743014); note: nearly all actives have a fitted effect of over 55% in size; note: potency is the fitted concentration of half-maximal effect
# [3] = qHTS assay for identifying genotoxic compounds that show differential cytotoxicity against isogenic chicken DT40 cell lines with known DNA damage response pathways - Rad54/Ku70 mutant cell line (AID 743015); note: nearly all actives have a fitted effect of over 60% in size; note: potency is the fitted concentration of half-maximal effect
# [4] = qHTS assay to identify small molecule antagonists of the androgen receptor (AR) signaling pathway - cell viability counter screen (AID 743033; note: nearly all actives have a fitted effect of over 45% in size; note: potency is the fitted concentration of half-maximal effect)
# [5] = qHTS assay to identify small molecule antagonists of the androgen receptor (AR) signaling pathway using the MDA cell line - cell viability counter screen (AID 743041; note: nearly all actives have a fitted effect of over 45% in size; note: potency is the fitted concentration of half-maximal effect)
# How it was run: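 Using the breast carcinoma line MDA-kb2 AR-luc, test chemicals were co-incubated with R1881 for 16 h; CellTiter-Fluor reagent, added at 15.5 h, provided a fluorescence measure of live cells.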
# [6] = qHTS assay to identify small molecule antagonists of the thyroid receptor (TR) signaling pathway - cell viability counter screen (AID 743064); note: nearly all actives have a fitted effect of over 50% in size; note: potency is the fitted concentration of half-maximal effect
# How it was run: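 GH3.TRE-Luc rat pituitary cells dosed after 4 hr plating, co-stimulated with T3 at 1 nM final, incubated 23.5 h at 37 C. Viability measured in the same wells by CellTiter-Fluor fluorescence after 30 min further at 37 C.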
# [7] = qHTS assay to identify small molecule antagonists of the thyroid receptor (TR) signaling pathway (AID 743065); note: nearly all actives have a fitted effect of over 55% in size; note: potency is the fitted concentration of half-maximal effect
# How it was run: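 Antagonism measured as loss of luciferase signal in GH3 cells stably carrying a TRE-luciferase reporter, co-treated with compound and T3 (1 nM final) for 23.5 h at 37 C. Viability was read in the same well by CellTiter-Fluor.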
# [8] = system: thyroid hormone receptor (rat, GH3 cells); assay: qHTS assay to identify small molecule agonists of the thyroid receptor (TR) signaling pathway (AID 743066; calls by dose curve)
# [9] = target: Estrogen receptor (Homo sapiens) (UniProt P03372); assay: qHTS assay to identify small molecule antagonists of the estrogen receptor alpha (ER-alpha) signaling pathway (AID 743069; active = well fitted curve in the direction sought with a large enough effect in the signal ratio in the repeat runs, not every such curve was filed as active; inconclusive = weak or mixed curves, or effect the other way; inactive = no such curve, though single readings can be large or run the other way; the % refers to the signal ratio; note: potency is the fitted concentration of half-maximal effect)
# Sequence of Estrogen receptor (Homo sapiens) (P03372 whole entry, looked up): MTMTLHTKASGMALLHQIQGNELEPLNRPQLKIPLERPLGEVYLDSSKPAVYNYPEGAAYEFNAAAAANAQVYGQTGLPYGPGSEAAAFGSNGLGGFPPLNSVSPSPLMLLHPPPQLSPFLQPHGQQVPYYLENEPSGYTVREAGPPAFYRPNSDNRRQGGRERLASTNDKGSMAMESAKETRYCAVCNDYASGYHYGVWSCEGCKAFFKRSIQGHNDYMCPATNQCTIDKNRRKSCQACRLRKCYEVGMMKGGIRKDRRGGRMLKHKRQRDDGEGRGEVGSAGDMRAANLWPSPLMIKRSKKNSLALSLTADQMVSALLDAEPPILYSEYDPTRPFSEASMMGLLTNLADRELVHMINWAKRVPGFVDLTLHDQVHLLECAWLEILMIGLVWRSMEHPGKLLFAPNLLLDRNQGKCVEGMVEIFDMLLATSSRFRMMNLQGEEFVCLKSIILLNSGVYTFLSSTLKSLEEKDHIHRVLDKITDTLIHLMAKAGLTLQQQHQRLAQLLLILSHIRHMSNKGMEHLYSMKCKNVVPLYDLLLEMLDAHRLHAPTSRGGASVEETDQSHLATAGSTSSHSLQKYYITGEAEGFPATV
# How it was run: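 Fluorescence intensity from a beta-lactamase FRET substrate served as the read-out. Cells: HEK293 with stably integrated ER-alpha-UAS-bla reporter. Agonist 17beta-estradiol was co-added with compounds; incubation 18 hr at 37C, substrate 2 hr at room temperature.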
# [10] = qHTS assay to identify small molecule antagonists of the estrogen receptor alpha (ER-alpha) signaling pathway - cell viability counter screen (AID 743074; calls by dose curve; note: nearly all actives have a fitted effect of over 45% in size; note: potency is the fitted concentration of half-maximal effect)
# [11] = target: Estrogen receptor (Homo sapiens) (UniProt P03372); assay: qHTS assay to identify small molecule agonists of the estrogen receptor alpha (ER-alpha) signaling pathway (AID 743075; calls by dose curve; note: potency is the fitted concentration of half-maximal effect); settings: HEK293 ER-alpha-UAS-bla, beta-lactamase FRET ratio, 18 h; activation: at 70.1 µM (top of the series)
# [12] = target: Estrogen receptor (Homo sapiens) (UniProt P03372); assay: qHTS assay to identify small molecule agonists of the estrogen receptor alpha (ER-alpha) signaling pathway using the BG1 cell line (AID 743079); settings: BG1Luc4E2 cells, ERE-luciferase agonist, 22 h; note: nearly all actives have a fitted effect of over 20% in size; note: potency is the fitted concentration of half-maximal effect
# [13] = qHTS assay to identify small molecule antagonists of the estrogen receptor alpha (ER-alpha) signaling pathway using the BG1 cell line (AID 743080; calls by dose curve;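 note: BG1 cells stimulated with 17beta-estradiol alongside compound; nearly all actives have a fitted effect of over 25% in size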; note: potency is the fitted concentration of half-maximal effect)
# How it was run: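 BG1-Luc-4E2 cells (endogenous full-length ER-alpha, 4xERE luciferase) hormone-starved 5 days in charcoal-stripped FBS, plated 4,000/well for 24 h, then compound plus 17beta-estradiol for 21.5 h at 37 C; ONE-Glo luminescence read.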
# [14] = qHTS assay to identify small molecule antagonists of the estrogen receptor alpha (ER-alpha) signaling pathway using the BG1 cell line - cell viability counter screen (AID 743081);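 note: compound given together with 17beta-estradiol as the ER stimulus; nearly all actives have a fitted effect of over 45% in size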; note: potency is the fitted concentration of half-maximal effect
# Aromatase (Homo sapiens) = Aromatase (Homo sapiens) (UniProt P11511); assay: qHTS assay to identify aromatase inhibitors (AID 743083); note: nearly all actives have a fitted effect of over 55% in size; note: potency is the fitted concentration of half-maximal effect
# Sequence of Aromatase (Homo sapiens) (P11511 whole entry, looked up): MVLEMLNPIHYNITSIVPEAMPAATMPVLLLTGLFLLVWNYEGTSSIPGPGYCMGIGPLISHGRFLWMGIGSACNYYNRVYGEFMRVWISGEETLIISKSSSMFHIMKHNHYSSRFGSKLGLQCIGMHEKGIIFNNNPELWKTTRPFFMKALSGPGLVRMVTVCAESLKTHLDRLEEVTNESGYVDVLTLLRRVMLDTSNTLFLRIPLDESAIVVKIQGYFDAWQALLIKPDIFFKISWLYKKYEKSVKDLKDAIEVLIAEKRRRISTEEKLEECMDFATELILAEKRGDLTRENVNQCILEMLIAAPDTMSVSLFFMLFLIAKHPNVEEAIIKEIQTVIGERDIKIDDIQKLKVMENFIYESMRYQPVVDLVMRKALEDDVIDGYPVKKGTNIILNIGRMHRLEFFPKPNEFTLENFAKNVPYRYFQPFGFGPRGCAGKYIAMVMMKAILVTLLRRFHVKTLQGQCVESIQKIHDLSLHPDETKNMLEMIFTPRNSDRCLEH
# [15] = qHTS assay for identifying genotoxic compounds that show differential cytotoxicity against isogenic chicken DT40 cell lines with known DNA damage response pathways - wild type cell line (AID 743012); note: nearly all actives have a fitted effect of over 60% in size; note: potency is the fitted concentration of half-maximal effect
# How it was run: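 Viability by ATP luminescence (CellTiter-Glo, 30 min RT) after 40 h compound treatment at 37 C/5% CO2, using 300 parental DNA repair-proficient DT40 cells per well.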
# [16] = target: Androgen receptor (Homo sapiens) (UniProt P10275); assay: qHTS assay to identify small molecule agonists of the androgen receptor (AR) signaling pathway using the MDA cell line (AID 743040; note: nearly all actives have a fitted effect of over 20% in size)
# Sequence of Androgen receptor (Homo sapiens) (P10275 whole entry, looked up): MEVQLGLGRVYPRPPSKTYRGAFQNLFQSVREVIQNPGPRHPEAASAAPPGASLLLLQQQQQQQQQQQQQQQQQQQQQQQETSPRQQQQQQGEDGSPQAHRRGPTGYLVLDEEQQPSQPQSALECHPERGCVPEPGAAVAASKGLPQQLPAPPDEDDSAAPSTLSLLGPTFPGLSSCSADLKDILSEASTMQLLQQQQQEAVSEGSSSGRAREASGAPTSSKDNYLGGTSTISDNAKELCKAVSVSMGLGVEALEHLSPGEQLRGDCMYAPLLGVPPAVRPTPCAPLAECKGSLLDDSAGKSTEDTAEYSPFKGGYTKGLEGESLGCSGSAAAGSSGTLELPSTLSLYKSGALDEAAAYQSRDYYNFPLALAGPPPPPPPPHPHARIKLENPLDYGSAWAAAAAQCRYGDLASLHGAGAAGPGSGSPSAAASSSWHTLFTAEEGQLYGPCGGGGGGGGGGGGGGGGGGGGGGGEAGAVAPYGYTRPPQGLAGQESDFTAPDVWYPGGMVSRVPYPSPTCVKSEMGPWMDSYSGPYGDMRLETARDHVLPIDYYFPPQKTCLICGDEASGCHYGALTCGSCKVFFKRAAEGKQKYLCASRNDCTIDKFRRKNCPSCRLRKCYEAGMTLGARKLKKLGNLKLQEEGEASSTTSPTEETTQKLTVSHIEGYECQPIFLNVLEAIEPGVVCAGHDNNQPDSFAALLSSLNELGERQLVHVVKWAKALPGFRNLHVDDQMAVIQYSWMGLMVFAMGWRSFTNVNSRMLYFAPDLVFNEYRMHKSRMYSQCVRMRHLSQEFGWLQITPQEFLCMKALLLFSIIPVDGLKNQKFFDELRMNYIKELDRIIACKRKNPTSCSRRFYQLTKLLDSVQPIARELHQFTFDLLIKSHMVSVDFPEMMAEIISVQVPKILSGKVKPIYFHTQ
# How it was run: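 Stable MMTV-luciferase reporter in MDA-kb2 cells; note the promoter carries GR as well as AR response elements. 16 h compound treatment, 37C, 0% CO2; ONE-Glo luminescence endpoint.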
# [17] = target: Androgen receptor (Homo sapiens) (UniProt P10275); assay: qHTS assay to identify small molecule antagonists of the androgen receptor (AR) signaling pathway using the MDA cell line (AID 743042; note: nearly all actives have a fitted effect of over 55% in size; note: potency is the fitted concentration of half-maximal effect)
# How it was run: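 Antagonist mode: compounds plus R1881 agonist added to MDA-kb2 AR-luc cells, incubated 16 h at 37C. Luciferase reporter luminescence quantified, with multiplexed CellTiter-Fluor readout for cell viability.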
SMILES,Potency [1],Potency [2],Potency [3],Potency [4],Potency [5],Potency [6],Potency [7],Potency [8],Potency [9],Potency [10],Potency [11],activation ([12]; at 95 µM (top of the series)) [%],Potency [13],Potency [14],Potency (Aromatase (Homo sapiens)),Potency [15],Potency [16],Potency [12],Potency [17],activation ([12]; at 70.3 µM (top of the series))
CSc1cnc(C)cn1,inactive,inactive,inactive,inactive,inactive,inactive,inactive,inactive,inactive,inactive,inactive,0.548,inactive,inactive,inactive,,,,,
O=c1cccccc1O,inactive,27.8 µM (active),55.5 µM (active),44.5 µM (active),inactive,19.7 µM (active),17.6 µM (active),inactive,inactive,inactive,inactive,-8.54,,inactive,,,,,,
O=C(c1ccc(O)cc1O)c1ccc(O)cc1O,inactive,,,inactive,inactive,inactive,30.7 µM (active) and 54.5 µM (active),inactive,inactive,inactive,11 µM [inconclusive] (active) and 9.77 µM [inconclusive] (active),,inactive,inactive,inactive,inactive,inactive,4.33 µM (active) and 15.4 µM (active),,
Cc1cc(CCN2CCN(c3nsc4ccccc34)CC2)cc2c1NC(=O)CC2(C)C,49 µM (active),5.45 µM (active),4.86 µM (active),13.8 µM (active),48.6 µM (active),43.3 µM (active),27.3 µM (active),,,27.5 µM (active),inactive,,,54.5 µM (active),24.3 µM (active),,inactive,,15.4 µM (active),
CC[C@@]1(O)C(=O)OCc2c1cc1n(c2=O)Cc2cc3c(CN(C)C)c(O)ccc3nc2-1,inactive,1.19 µM (active),0.841 µM (active),,,,2.37 µM (active),inactive,12 µM [inconclusive] (active),inactive,inactive,,7.5 µM (active),,5.31 µM (active),1.33 µM (active),,,,
Oc1cc2ccccc2c2ccccc12,17.4 µM (active),1.72 µM (active),1.09 µM (active),9.77 µM (active),27.3 µM (active),10.9 µM (active),10.9 µM (active),,,11 µM (active),24.5 µM [fluorescent] (active),,,,6.86 µM (active),,inactive,,13.7 µM (active),
C[C@H](CCC(=O)O)[C@H]1CC[C@H]2[C@@H]3CC[C@@H]4C[C@H](O)CC[C@]4(C)[C@H]3CC[C@]12C,inactive,inactive,inactive,inactive,inactive,27.2 µM (active) and 54.5 µM (active),17.2 µM (active) and 30.6 µM (active),inactive,,54.9 µM (active),inactive,,inactive,inactive,inactive,,,,,-1.63% and -14.3%
CC(C)=CCOc1ccc(/C=C/C(=O)c2ccc(OCC=C(C)C)cc2OCC(=O)O)cc1,inactive,,,inactive,inactive,,26.6 µM (active),,16.9 µM [inconclusive] (active),inactive,inactive,,inactive,inactive,inactive,inactive,inactive,,inactive,-17.4%
CN(C)[C@@H]1C(=O)C(C(N)=O)=C(O)[C@@]2(O)C(=O)C3=C(O)c4c(O)ccc(Cl)c4[C@@H](O)[C@H]3C[C@@H]12,inactive,,inactive,inactive,inactive,,inactive,inactive,,inactive,,,,inactive,inactive,inactive,,,,
CC(C)C(C)(C)C(C)(C)C(C)(C)S,inactive,,,,inactive,,,inactive,inactive,,inactive,,inactive,inactive,,inactive,inactive,,inactive,4.61%
O=C1c2ccccc2Cc2ccccc21,inactive,inactive,,inactive,inactive,5.49 µM (active),inactive,inactive,,inactive,,,,,inactive,inactive,,7.75 µM (active),,
CCCC/C=C/CCCCO,inactive,inactive,inactive,inactive,inactive,inactive,inactive,inactive,inactive,inactive,inactive,,inactive,,inactive,,,,,
O=C(NOCC1CC1)c1ccc(F)c(F)c1Nc1ccc(I)cc1Cl,23.9 µM (active),29.8 µM (active),,,inactive,15 µM (active),13.3 µM (active),,3.79 µM [inconclusive] (active),,inactive,,,inactive,inactive,29.8 µM (active),inactive,,,
CCC(C)(C)C1CCCCC1OC(C)=O (stereo not drawn),inactive,,inactive,inactive,inactive,inactive,inactive,inactive,inactive,inactive,inactive,,inactive,inactive,inactive,inactive,,,,7.91%
